Source: PubChem BioAssay AID1159580 (chemical genetic matrix, 2015)
The whole screen tested about 5,500 compounds, of which about 2,000 (36%) were called active. Inconclusive results (about 18%) are left out. Cut-off read from the data, not from the text of the source: active = normalized growth mostly below about 0.91 (no sharp cut-off); inconclusive = no clear call, values can overlap the other calls; inactive = mostly above about 0.92. The list shows a part of the results.

Assay: chemical genetic growth profiling, strain panel (AID 1159580);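 note: tested at 20 µM; growth read once vehicle control cultures reached saturation at 30 °C; 1 = growth at the plate median or of vehicle wells; lower values mean less growth of the strain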
Conditions: growth OD

Measured: normalized growth

C1CCN2C[C@@H]3C[C@H](CN4CCCC[C@@H]34)[C@H]2C1
inactive: S. cerevisiae deletion strains, locus YJR066W, strain TOR1, hits give low values 0.988 | S. cerevisiae deletion strains, locus YJR075W, strain HOC1, hits give low values 1.01 | S. cerevisiae deletion strains, locus YKL009W, strain mrt4, hits give low values 0.994 | S. cerevisiae deletion strains, locus YKL068W, hits give low values 0.999 | S. cerevisiae deletion strains, locus YKL085W, strain MDH1 (second series), hits give low values 1.02 | S. cerevisiae deletion strains, locus YKL085W, strain MDH1, hits give low values 1.02 | S. cerevisiae deletion strains, locus YKL160W, strain elf1, hits give low values 0.987 | S. cerevisiae deletion strains, locus YKL190W, strain CNB1, hits give low values 1.02 | S. cerevisiae deletion strains, locus YKR001C, strain vps1, hits give low values 0.996 | S. cerevisiae deletion strains, locus YKR026C, strain gcn3, hits give low values 1.01 | S. cerevisiae deletion strains, locus YKR091W, strain srl3, hits give low values 1 | S. cerevisiae deletion strains, locus YLL001W, strain dnm1, hits give low values 0.999 | S. cerevisiae deletion strains, locus YLL026W, hits give low values 1.01 | S. cerevisiae deletion strains, locus YLL041C, strain sdh2, hits give low values 0.999 | S. cerevisiae deletion strains, locus YLR027C, strain aat2, hits give low values 0.992 | S. cerevisiae deletion strains, locus YLR039C, strain RIC1, hits give low values 1.06 | S. cerevisiae deletion strains, locus YLR058C, strain SHM2, hits give low values 1.01 | S. cerevisiae deletion strains, locus YLR102C, strain apc9, hits give low values 0.993 | S. cerevisiae deletion strains, locus YLR113W, strain HOG1, hits give low values 1.01 | S. cerevisiae deletion strains, locus YLR221C, strain rsa3, hits give low values 1.03 | S. cerevisiae deletion strains, locus YLR258W, strain gsy2, hits give low values 1.01 | S. cerevisiae deletion strains, locus YLR262C, strain YPT6 (second series), hits give low values 1.04 | S. cerevisiae deletion strains, locus YLR262C, strain YPT6, hits give low values 1.1 | S. cerevisiae deletion strains, locus YLR268W, strain sec22, hits give low values 0.996 | S. cerevisiae deletion strains, locus YLR320W, strain mms22, hits give low values 1.04 | S. cerevisiae deletion strains, locus YLR330W, strain CHS5, hits give low values 1.02 | S. cerevisiae deletion strains, locus YLR342W, strain FKS1 (second series), hits give low values 0.996 | S. cerevisiae deletion strains, locus YLR342W, strain FKS1, hits give low values 1 | S. cerevisiae deletion strains, locus YLR357W, strain rsc2, hits give low values 1.02 | S. cerevisiae deletion strains, locus YLR370C, strain arc18, hits give low values 1.01 | S. cerevisiae deletion strains, locus YLR371W, strain rom2, hits give low values 0.999 | S. cerevisiae deletion strains, locus YLR384C, strain iki3, hits give low values 1.01 | S. cerevisiae deletion strains, locus YLR418C, strain cdc73, hits give low values 0.98 | S. cerevisiae deletion strains, locus YML016C, strain PPZ1, hits give low values 0.997 | S. cerevisiae deletion strains, locus YML032C, strain rad52, hits give low values 0.994 | S. cerevisiae deletion strains, locus YML120C, strain ndi1, hits give low values 1.01 | S. cerevisiae deletion strains, locus YML124C, strain tub3, hits give low values 1.01 | S. cerevisiae deletion strains, locus YMR058W, strain fet3, hits give low values 1.01 | S. cerevisiae deletion strains, locus YMR078C, strain ctf18, hits give low values 1 | S. cerevisiae deletion strains, locus YMR125W, strain sto1, hits give low values 0.995 | S. cerevisiae deletion strains, locus YMR129W, hits give low values 1.03 | S. cerevisiae deletion strains, locus YMR205C, strain PFK2, hits give low values 0.997 | S. cerevisiae deletion strains, locus YMR223W, strain ubp8, hits give low values 1.01 | S. cerevisiae deletion strains, locus YMR231W, strain pep5, hits give low values 1.01 | S. cerevisiae deletion strains, locus YMR307W, strain GAS1, hits give low values 1.02 | S. cerevisiae deletion strains, locus YNL067W, strain RPL9B, hits give low values 1.01 | S. cerevisiae deletion strains, locus YNL071W, strain lat1, hits give low values 1.01 | S. cerevisiae deletion strains, locus YNL153C, strain GIM3, hits give low values 1.01 | S. cerevisiae deletion strains, locus YNL183C, strain NPR1, hits give low values 0.98 | S. cerevisiae deletion strains, locus YNL209W, strain ssb2, hits give low values 1.01 | S. cerevisiae deletion strains, locus YNL233W, strain BNI4, hits give low values 1.01 | S. cerevisiae deletion strains, locus YNL248C, strain rpa49, hits give low values 1.03 | S. cerevisiae deletion strains, locus YNL250W, strain rad50, hits give low values 1.02 | S. cerevisiae deletion strains, locus YNL271C, strain bni1, hits give low values 1.01 | S. cerevisiae deletion strains, locus YNL298W, strain CLA4, hits give low values 0.994 | S. cerevisiae deletion strains, locus YNL307C, strain MCK1, hits give low values 1.01 | S. cerevisiae deletion strains, locus YNL322C, strain KRE1 (second series), hits give low values 1.01 | S. cerevisiae deletion strains, locus YNR049C, strain mso1, hits give low values 1.01 | S. cerevisiae deletion strains, locus YNR052C, strain pop2, hits give low values 1.02 | S. cerevisiae deletion strains, locus YOL006C, strain TOP1, hits give low values 1.08 | S. cerevisiae deletion strains, locus YOL012C, strain htz1 1.61 | S. cerevisiae deletion strains, locus YOL147C, strain pex11, hits give low values 1 | S. cerevisiae deletion strains, locus YOR001W, strain rrp6, hits give low values 1.02 | S. cerevisiae deletion strains, locus YOR061W, strain CKA2, hits give low values 1.01 | S. cerevisiae deletion strains, locus YOR069W, strain VPS5, hits give low values 1 | S. cerevisiae deletion strains, locus YOR070C, strain gyp1, hits give low values 1.02 | S. cerevisiae deletion strains, locus YOR080W, strain dia2, hits give low values 0.999 | S. cerevisiae deletion strains, locus YOR083W, strain WHI5, hits give low values 0.979 | S. cerevisiae deletion strains, locus YOR106W, strain vam3, hits give low values 1 | S. cerevisiae deletion strains, locus YOR136W, strain idh2, hits give low values 0.998 | S. cerevisiae deletion strains, locus YOR144C, strain elg1, hits give low values 0.989 | S. cerevisiae deletion strains, locus YOR184W, strain ser1, hits give low values 0.995 | S. cerevisiae deletion strains, locus YOR231W, strain MKK1, hits give low values 1.03 | S. cerevisiae deletion strains, locus YOR265W, strain rbl2, hits give low values 1 | S. cerevisiae deletion strains, locus YOR270C, strain vph1, hits give low values 1.05 | S. cerevisiae deletion strains, locus YOR290C, strain snf2, hits give low values 0.979 | S. cerevisiae deletion strains, locus YOR316C, strain cot1, hits give low values 1 | S. cerevisiae deletion strains, locus YPL051W, strain arl3, hits give low values 0.999 | S. cerevisiae deletion strains, locus YPL055C, strain LGE1, hits give low values 1.02 | S. cerevisiae deletion strains, locus YPL078C, strain atp4, hits give low values 0.978 | S. cerevisiae deletion strains, locus YPL106C, strain sse1, hits give low values 1.01 | S. cerevisiae deletion strains, locus YPL240C, strain hsp82, hits give low values 0.999 | S. cerevisiae deletion strains, locus YPL241C, strain CIN2, hits give low values 1 | S. cerevisiae deletion strains, locus YPL256C, strain CLN2, hits give low values 1.06 | S. cerevisiae deletion strains, locus YPR119W, strain clb2, hits give low values 0.999 | S. cerevisiae deletion strains, locus YPR141C, strain kar3, hits give low values 1 | S. cerevisiae deletion strains, locus YPR163C, strain tif3, hits give low values 1 | S. cerevisiae deletion strains, locus YPR167C, strain met16, hits give low values 1.02 | S. cerevisiae deletion strains, strain wtn01, hits give low values 1.01 | S. cerevisiae strains, strain wild type, hits give low values 1.02
